Rows were chosen to be rich in hits. Some 15% of all compounds tested hit in one or more screens of this group.
Sm TGR inh – qHTS Assay for the Inhibitors of Schistosoma Mansoni Peroxiredoxins. Schistosoma mansoni thioredoxin glutathione reductase (TGR), Q962Y6. purified TGR, DTNB reduction, TNB absorbance 405 nm. Potency, µM (highest dose often 114 µM), without a hit: at the top dose activity change, negative = inhibition, usual class: inhibitors. actives 3% (n = 360,000); also: potency is read from the fitted curve at half-maximal effect; % is scaled to controls: 0 for no effect and ±100 for the full control effect; nearly all actives have a fitted effect of over 60% in size
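TGR 20 nM + NADPH 100 uM (dispensed conc.), cpd preinc 15 min RT; start with NADPH (500 uM addition) then DTNB (15 mM addition). Kinetic TNB absorbance, 405 nm filter. Four-parameter Hill fit across titration.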
Pf growth 96h – Primary qHTS for delayed death inhibitors of the malarial parasite plastid, 96 hour incubation. AID 504834, 2011. Potency, µM (highest dose often 28.7 µM), without a hit: at the top dose activity change, negative = inhibition, most hits filed as inhibitors. P. falciparum luciferase reporter growth, 96 h. actives 6.9% (n = 320,000); also: potency is read from the fitted curve at half-maximal effect; % is scaled to controls: 0 for no effect and ±100 for the full control effect
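P. falciparum expressing integrated firefly luciferase, in erythrocytes at 2% hematocrit, 0.05% parasitemia, incubated with compounds 96 h at 37 C, 5% CO2. Growth inhibition read as loss of luminescence; two-generation exposure targets delayed-death apicoplast inhibitors.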
HCV inhibitor – qHTS Assay for Inhibitors of Hepatitis C Virus (HCV). Huh7.5.1 HCVcc-Cre infection, luciferase reporter, 44 h. Potency, µM (titrated, usually from 41.8 µM), without a hit: at the highest dose activity change, negative = inhibition, most hits filed as inhibitors. AID 651820, 2012. actives 3.4% (n = 340,000); also: potency is read from the fitted curve at half-maximal effect; % is scaled to controls: 0 for no effect and ±100 for the full control effect
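Seed cells (1,000/well) for 4 h; treat with compound and infect with HCVcc-Cre, moi about 0.5. Incubate 44 h, then detect luciferase activity.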
Pf growth 48h – Primary qHTS for delayed death inhibitors of the malarial parasite plastid, 48 hour incubation; AID 504832, 2011; P. falciparum luciferase growth in erythrocytes, 48 h; Potency, µM (titrated, usually from 28.7 µM), for inactives: top-dose activity change, negative = inhibition, hits mostly inhibitors; actives 5.9% (n = 310,000); also: potency is read from the fitted curve at half-maximal effect; % is scaled to controls: 0 for no effect and ±100 for the full control effect
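Luciferase-expressing P. falciparum in infected erythrocytes (2% hematocrit, 0.1% parasitemia final) in RPMI 1640/0.5% Albumax were exposed to compound for 48 hours at 37 C, 5% CO2; growth read as luminescence.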
HCMV inh – qHTS Assay for inhibitors of the human cytomegalovirus (HCMV); HFF cells, HCMV-luciferase reporter, 72 h; stronger effect = lower value; activity change, negative = inhibition, % at 57.5 µM; actives 4.5% (n = 410,000); in the data active = activity change below about -60%; inconclusive = no clear call, values can overlap the other calls; inactive = above about -39%; also: % is scaled to controls: 0 for no effect and ±100 for the full control effect
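Two compound doses tested in HFFs infected with HCMV-luciferase, MOI 1 PFU/cell, 72 h at 37C. Lysate luminescence read with OneGlo; data normalized against buffer-only and 10uM Salinomycin inhibitor controls.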
SARS PLP yeast – qHTS of Yeast-based Assay for SARS-CoV PLP; S. cerevisiae expressing SARS-CoV PLpro, growth rescue; Potency, µM (series often up to 32.9 µM), for inactives: top-dose activity, positive = growth rescue, actives largely listed as activators; actives 0.19% (n = 330,000); AID 485353, 2010; calls by dose curve; also: potency is read from the fitted curve at half-maximal effect; 0% is about no effect; nearly all actives have a fitted effect of over 55% in size
* hit, by the source's call; ? = inconclusive; . = not tested or not shown; [ ] = dose if it differs, or a comment. Unless noted, calls follow the shape of the dose curve; as a rule, active = well fitted curve in the direction sought with a large enough effect; inconclusive = small, poorly fitted or top-dose-only effect, or another doubt; inactive = no such curve, though single readings can be large; an effect the other way counts as inactive or inconclusive.

SMILES | Sm TGR inh | Pf growth 96h | HCV inhibitor | Pf growth 48h | HCMV inh | SARS PLP yeast
CCc1nc(N)nc(N)c1-c1ccc(Cl)cc1 | 2% | 4.3µM* | ? | 0.083µM* | -99* | 1%
CN1C(=O)N(CC(=O)Nc2ccc3c(c2)OCO3)C(=O)C12CCCCC2 | . | . | . | . | 9 | .
CCOC(=O)C1=C(N)OC2=C(C(=O)CCC2)C12C(=O)N(CC(N)=O)c1ccccc12 (stereo not drawn) | -3% | 6.6µM* | -14% | 43% | ? | 0%
O=C1CCC[C@H]2[C@@H](Cc3ccccc3)[C@@H](NS(=O)(=O)c3ccc(-c4ccccc4)cc3)CC[C@]23CCCN13 | . | . | . | . | -33 | .
COc1ccc(C)cc1NC(=O)CSc1nnc(-c2ccco2)n1N | -1% | 28% | 13% | 3% | 17 | 0%
CC(=NNc1ccc([N+](=O)[O-])cn1)c1ccc(N)cc1 | . | . | 18% | . | 26 | .
COc1cc(-c2nc(Cc3ccccc3Cl)no2)cc(OC)c1OC | 0% | ? | ? | -6% | -7 | -14%
Fc1ccccc1NC(=S)Nc1cccc2cnccc12 | 40µM* | 36% | ? | -20% | 37 | -2%
Cc1cc2oc(=O)c3c(c2cc1OC(=O)c1ccco1)CCCC3 | -27% | 42% | 6% | 23% | -14 | 1%
O=C(Nc1ccccc1N1CCCCC1)c1ncoc1-c1cccc(F)c1 | 0% | ? | ? | ? | 11 | 0%
CC1CN(CCCSc2ccc(Cl)cc2)CC(C)O1 (stereo not drawn) | 4% | ? | 13µM* | 15% | -3 | 1%
COc1cccc(CNC(=O)C2CCCN(c3nn4cc(-c5ccc(C)cc5)nc4s3)C2)c1 (stereo not drawn) | 6% | . | . | . | ? | .
C#CCN1C(=O)C(O)(CC(=O)c2ccc(OC)c(OC)c2)c2cc(Br)ccc21 (stereo not drawn) | -12% | . | . | . | -62* | .
O=C1CC(c2ccc(Cl)cc2)CC(=O)C1CS(=O)(=O)c1ccccc1 (stereo not drawn) | 0.63µM* | 47% | -14% | 24% | -18 | 0%
Cc1ccccc1-c1nc(CS(=O)CC(=O)NC2CC2)c(C)o1 (stereo not drawn) | ? | -26% | ? | 12% | -18 | 5%
CC(=O)c1c(N2CCOCC2)nc2ccc(Cl)cc2c1-c1ccccc1 | 18% | -17% | ? | ? | -24 | -2%
COc1ccccc1CCC(=O)Nc1ccc2c(c1)CN(CCCn1cccn1)CC2 | -10% | -15% | -23% | 8.3µM* | -23 | -6%
CCc1ccc(/C(C)=N\Nc2ccc([N+](=O)[O-])cc2)cc1 | 0% | 4.1µM* | -16% | 31% | 9 | -6%
COc1ccc(NC(=O)Nc2ccccc2OCc2cc(=O)n3ccccc3n2)c(OC)c1 | -4% | . | . | . | -29 | .
CC(C)COc1ccc(CNC(=S)Nc2ccccc2)cc1Cl | 0% | ? | 10µM* | -12%[0.00184 µM] | -26 | -3%
Cn1ncc(Cl)c1C(=O)NC(=S)Nc1sc2c(c1C#N)CCCCC2 | ? | 5% | -5% | 69% | -60* | 5%
CCCNC(=O)c1ccc(OC)cc1OC | 5% | 23% | 13% | 36% | -10 | 1%
CCN(c1ccccc1)S(=O)(=O)c1ccc(OC)c(NC(=O)Cc2ccc(OC)c(OC)c2)c1 | -1% | ? | 6.3µM* | ? | -26 | 1%
COC(=O)[C@@H]1[C@@H](CO)[C@@H]2Cn3c(ccc(Br)c3=O)[C@H]1N2CCc1ccccc1 | . | . | . | . | 12 | .
CN(C)c1ccc(C2C=C(c3ccc(Cl)cc3OC(F)F)Nc3ncnn32)cc1 (stereo not drawn) | 22µM* | 112% | 10µM* | ? | -22 | -8%
SMILES | Sm TGR inh | Pf growth 96h | HCV inhibitor | Pf growth 48h | HCMV inh | SARS PLP yeast
COc1ccc(NC(=O)C(=O)c2cn(CC(=O)N3CCOCC3)c3ccccc23)cc1OC | -10% | ? | ? | -14% | 43 | 1%
CCCn1c(SCc2cc(=O)oc3ccc4ccccc4c23)n[nH]c1=O | -22% | ? | -19% | ? | 35 | -3%
C=C1c2cccc(O)c2C(O)=C2C(=O)[C@@]3(O)C(O)=C(C(N)=O)C(=O)[C@@H](N(C)C)[C@@H]3[C@@H](O)[C@H]12 | . | 1.3µM* | . | 3.2µM* | . | .
O=C(CSc1nc2c([nH]c3ccccc32)c(=O)n1-c1ccc(F)cc1)N1CCc2ccccc21 | -4% | . | . | . | 18 | .
N#CC(Br)Br | 50µM* | ? | 4% | 0% | 4 | -11%
CCCn1c(N2CCN(CC(=O)c3c[nH]c4ccccc34)CC2)nc2c1c(=O)[nH]c(=O)n2C | -26% | 0.74µM* | 13µM* | 9.3µM* | 58 | 4%
O=C(CN(c1ccc2c(c1)OCCO2)S(=O)(=O)c1ccccc1)NCc1ccc(Cl)cc1 | 0% | 12µM* | ? | -26% | ? | 3%
O=S(=O)(c1ccc(S(=O)(=O)N2CCCC2)cc1)N1CCCCCC1 | -19% | -2%[5.75 µM] | 10% | -5% | 13 | 0%
COc1cc(Cl)c(C)cc1NC(=O)c1ccccc1NC(=O)CN1CCN(c2ccccn2)CC1 | . | . | ? | . | -95* | .
BrC(/C=N/Nc1nc(N2CCOCC2)nc(N2CCOCC2)n1)=C/c1ccccc1 | 0% | 0% | -17% | 12µM* | 77 | -20%
COC(=O)c1sccc1NC(=S)N(C)C1CCCCC1 | 4% | ? | 3% | 9.3µM* | -26 | -8%
CCOc1ccc(N(C)C(=O)c2oc(=O)c3ccccc3c2-c2ccccc2)cc1 | 8% | . | . | . | -37 | .
CC(C)C(C(=O)NCC1CCCO1)N(C(=O)CNS(=O)(=O)c1ccc(F)cc1)C1CCCCC1 (stereo not drawn) | -5% | 3% | 13% | -10% | 11 | 3%
COc1ccc2c(c1OC)C(=O)N(C(C)C(=O)O)C2=O (stereo not drawn) | 7% | 44% | 7% | -10% | -8 | -5%
Cn1cc(NC(=O)CCl)cn1 | ? | ? | ? | ? | -84* | 2%
COc1ccc(C(=O)NCCn2cc(SCc3ccc(C(F)(F)F)cc3)c3ccccc32)cc1OC | -10% | . | . | . | -62* | .
CCC(C)(C)NC(=O)CN(C(=O)CNS(=O)(=O)c1ccc(C)cc1)c1ccc2c(c1)OCCO2 | -12% | . | -2% | 6.6µM* | 19 | 2%
CCc1nc(N)nc(N)c1-c1ccc(N(C)Cc2ccccc2)c([N+](=O)[O-])c1 | . | . | ? | . | -97* | .
CCSC1=NC2(CCN(C(=O)NC3CCCCC3)CC2)N=C1c1ccc(OC)cc1 | 0% | . | . | . | -21 | .
CC(=O)n1cc([C@H]2C=C(C(=O)N3CCN(Cc4ccccc4)CC3)O[C@@H](OCCCCO)C2)c2ccccc21 | 35µM* | 5.2µM* | 10% | ? | . | -1%
O=C(N/N=C/c1cccnc1)c1cc(-c2ccccc2OCc2ccccc2)n[nH]1 | 3% | ? | ? | 10µM* | ? | -2%

Source: PubChem BioAssay (National Center for Advancing Translational Sciences (NCATS))
